Reference: the supplement of paper PMC7156485
± gives the standard deviation of the averaged measurements.

Columns and labels:
Conditions in all cases: concentration: 10 µM; 24 h
HCC1569 [1] = assay: cell number relative to DMSO (% of DMSO); higher = more cells (less growth inhibition / toxicity)
Method in brief: (§1)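 Cells were seeded at 800 per well in 384-well plates with RPMI containing 10% FBS; both HCC1569 and TDF lines were used. Compounds were added at 10 µM for 24 h at 37 °C, in triplicate, before fixation in 3.7% formaldehyde and staining with a rabbit anti-H1.0 antibody, an AlexaFluor 647 secondary and DAPI. H1.0 nuclear intensity or cell number is reported as percent of the plate control using the median of replicates, and HCC1569 values were smoothed for positional effects.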

TDF [2] = assay: as above
Method in brief: as §1

TDF [3] = assay: H1.0 immunofluorescence intensity relative to DMSO (% of DMSO); higher = stronger H1.0 induction, active = 120 or more
Method in brief: as §1

HCC1569 [4] = assay: H1.0 immunofluorescence intensity relative to DMSO (% of DMSO); higher = stronger H1.0 induction, active = 140 or more
Method in brief: as §1
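Wherever H1.0 immunofluorescence intensity relative to DMSO is given: TDF is a line of transformed human dermal fibroblasts of mesenchymal origin.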
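Wherever cell number relative to DMSO is given: TDF denotes transformed human dermal fibroblasts of mesenchymal origin.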

Compound	cell number (HCC1569 [1])	cell number (TDF [2])	H1.0 immunofluorescence intensity (TDF [3])	H1.0 immunofluorescence intensity (HCC1569 [4])
CCCCCCCCCCCCC(=O)O [Tridecanoic acid]	105	92.9	107 (inactive)	101 (inactive)
CCCCCC(O)C=CC1C(O)CC(O)C1CC=CCCCC(=O)O (stereo not drawn) [Prostaglandin F2a]	97.3	107	97.6 (inactive)	112 (inactive)
Cl.Cl.OCCN1CCN(CCCN2c3ccccc3Sc3ccc(C(F)(F)F)cc32)CC1 [Fluphenazine dihydrochloride]	92.5	96.3	118 (inactive)	133 (inactive)
COC(=O)c1cnn(-c2ccc(F)cc2F)c1/C=N/NC(=S)NC(C)(C)C	95.9	101	99 (inactive)	102 (inactive)
CC(=O)C1(O)CCC2C3CCC4=CC(=O)CCC4(C)C3CCC21C (stereo not drawn) [17- Hydroxyprogesterone]	104	96	94 (inactive)	104 (inactive)
CN(C)CCOc1ccc(-c2nc(=c3ccc4c(c3)CCC=4N=O)c(=C3C=CNC=C3)[nH]2)cc1	88.6	49	117 (inactive)	132 (inactive)
CC1=NS(=O)(=O)c2cc(Cl)ccc2N1 [Diazoxide]	101.1 ± 0.59	111 ± 7.2	101 (inactive)	101 (inactive)
N=S(=O)([O-])Cc1noc2ccccc12.[Na+] [Zonisamide sodium]	104	117	92.2 (inactive)	98.6 (inactive)
COc1ccc(-c2cc(=S)ss2)cc1 [Anethole trithione]	93.6	104	98.2 (inactive)	103 (inactive)
N#CC(=C(N)Sc1ccc(N)cc1)c1ccccc1C(F)(F)F	102	115	90.6 (inactive)	126 (inactive)
CCC1(O)CC2CN(CCc3c([nH]c4ccccc34)C(C(=O)OC)(c3cc4c(cc3OC)N(C)C3C(O)(C(=O)OC)C(OC(C)=O)C5(CC)C=CCN6CCC43C65)C2)C1 (stereo not drawn) [Vinblastine]	53.6	9.51	161 (active)	164 (active)
Cl.O[Si](CCCN1CCCCC1)(c1ccc(F)cc1)C1CCCCC1 (stereo not drawn) [Hexahydro-sila-difenidol hydrochloride, p-fluoro analog]	97.5	88.2	102 (inactive)	105 (inactive)
